Test results: PubChem BioAssay AID1240 (Sanford-Burnham Center for Chemical Genomics, 2008)
In all, about 50,000 compounds went through this assay and about 800 (1.6%) showed an effect of 50% or more. The full list was thinned out, with strong results kept by preference.

Target: Bcl-2-like protein 10 (Homo sapiens) (UniProt Q9HD36)
Assay: TR3 peptide-Bcl-B binding displacers, biochemical primary FP assay, phenotype converters (AID 1240);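 further: 0% = Bcl-B with tracer peptide and DMSO and 100% = tracer peptide lacking Bcl-B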
Conditions: GST-Bcl-B / FITC-TR3 peptide fluorescence polarization; stronger effect = higher value; compound at 3.75 mg/L

Chain of Bcl-2-like protein 10 (Homo sapiens) (Q9HD36 whole entry, looked up): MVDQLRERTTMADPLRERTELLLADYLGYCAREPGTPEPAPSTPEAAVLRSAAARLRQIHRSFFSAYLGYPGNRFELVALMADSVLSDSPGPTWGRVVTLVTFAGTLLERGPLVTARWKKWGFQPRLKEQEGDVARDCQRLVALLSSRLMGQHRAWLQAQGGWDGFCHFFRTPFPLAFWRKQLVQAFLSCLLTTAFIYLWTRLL

Row | Structure (SMILES) | displacement [%]
1 | c1ccc(-c2nc(N3CCOCC3)nc3ccccc23)cc1 | -1.9
2 | Cc1ccc(-c2nc3ccccc3o2)cc1NC(=O)c1cccc(Cl)c1 | 17
3 | CC(=O)NC1=NC(=O)/C(=C\c2ccc(I)o2)S1 | 20.2
4 | CC(=O)Nc1ccc(S(=O)(=O)N(Cc2ccccc2)C(C)C)cc1 | 130
5 | COc1ccc(OC)c(/C=C2/SC(NC(C)=O)=NC2=O)c1 | 156
6 | N#C/C(=C/c1ccc(Sc2ccccc2)o1)C(=O)Nc1ccccc1 | -22.8
7 | Nc1ccc2nc(SCC(=O)Nc3cccc(C(F)(F)F)c3)sc2c1 | -3.3
8 | Cc1ccc(C(=O)N2CCC(Cc3ccccc3)CC2)o1 | 6.7
9 | CN(C)c1ccc(NS(=O)(=O)c2ccccc2[N+](=O)[O-])cc1 | 9.8
10 | O=C(/C=C/Nc1ccccc1F)c1ccc(Br)cc1 | 85.6
11 | COc1ccc(Cl)cc1NS(=O)(=O)c1cccc([N+](=O)[O-])c1 | 72.8
12 | O=C(Cc1ccc(Cl)cc1)Nc1ccc2c(c1)OCCO2 | 0.4
13 | Cc1ccc2nc(-c3ccc(O)cc3)sc2c1 | 12.7
14 | O=C(COc1ccccc1Cl)NNC(=O)c1ccccn1 | -13
15 | CC(NC(=O)COc1ccc(/C=N/NS(=O)(=O)c2ccccc2)cc1)c1ccccc1 (stereo not given) | 4
16 | Cc1ccc(/C=N/N=C/c2ccc(C)cc2)cc1 | 2.2
17 | O=c1c(C=NCc2cccs2)c(C(F)(F)F)[nH]n1-c1nc2ccccc2s1 | -13.8
18 | CCOC(=O)COc1ccc(/C=C2\C(=O)NC(=O)N(c3ccc(OC)cc3)C2=O)cc1OC | 0.6
19 | COc1ccc(N2C(=O)/C(=C\c3ccc(OC)cc3OC)N=C2c2ccccc2)cc1 | 192
20 | Cc1ccc(S(=O)(=O)N2CCCCCC2)cc1 | -12.9
21 | COc1ccccc1NC(=O)c1cccc2c(Br)cccc12 | -5.4
22 | C=C(Br)Cn1c(C)nc2ccccc21 | 14.6
23 | Cc1ccc(/C=C2\SC(N3CCC(C)CC3)=NC2=O)cc1 | -15
24 | O=C(Nc1cccc(-c2nc3ccccc3s2)c1)c1ccc(-c2ccc([N+](=O)[O-])cc2)o1 | 70
25 | O=C(/C=C/c1ccc(-c2ccccc2[N+](=O)[O-])o1)Nc1cccnc1 | 73.1

Row | Structure (SMILES) | displacement [%]
26 | COc1ccc(C2=NN(c3ccccc3)C(c3ccccc3F)C2)cc1 (stereo not given) | 53.9
27 | N#C/C(=C\c1ccc(-c2ccc(Br)cc2)o1)C(N)=O | 4.6
28 | Cc1cc(C)cc(N2C(=O)NC(=O)/C(=C\c3ccc(Cl)cc3)C2=O)c1 | 16.4
29 | CCOC(=O)C1=C(C)NC(=O)NC1c1cc(OC)c(OC)c(OC)c1 (stereo not given) | 9.3
30 | C#CCn1cc(/C=C2\C(=O)NC(=O)N(c3ccc(C)cc3)C2=O)c2ccccc21 | 66.4
31 | Cc1cc(C)c(/C(O)=C/c2nc3ccccc3oc2=O)c(C)c1 | 13.8
32 | C/C(=N\N=C1\NC(=O)C(CC(=O)Nc2ccccc2C(F)(F)F)S1)c1ccco1 (stereo not given) | -7.9
33 | COc1cc(/C=C2/SC(=S)N(c3ccccc3)C2=O)ccc1OC(=O)c1ccc(F)cc1 | 4.7
34 | O=C(/C=C/c1cccc([N+](=O)[O-])c1)Nc1ccc(-c2nc3ccccc3o2)cc1 | -5.2
35 | CC(C)CN1C(=O)/C(=C/c2ccccc2F)SC1=S | 10.4
36 | COC(=O)c1cc(-c2ccc(C)cc2)nc2ccccc12 | 2.1
37 | Cc1cc(-c2ccccc2)sc1/C(O)=C/c1nc2ccccc2[nH]c1=O | 112
38 | CCN(CC)c1ccc(/C=C2/C(=O)NN(c3cccc(Cl)c3)C2=O)c(O)c1 | 1.9
39 | COc1ccc(/C=C2/SC(=S)NC2=O)cc1OCc1ccc([N+](=O)[O-])cc1 | 76.9
40 | CC1CN(CC(O)COc2ccc3ccccc3c2)CC(C)O1 (stereo not given) | 0.2
41 | O=C(Nc1ccccc1)Nc1nnc(SCc2ccc(F)cc2)s1 | 13.5
42 | CCOC(=O)C1=C(C)N=c2s/c(=C\c3ccc(Br)o3)c(=O)n2C1c1cccc(OC)c1 (stereo not given) | 10.7
43 | O=c1c2ccccc2nc(/C=C/c2ccc3c(c2)OCO3)n1-c1cccc2ccccc12 | 78.1
44 | Cn1nnnc1SCC(=O)Nc1ccc2c(c1)oc1ccccc12 | 87
45 | CC(C)CN1C(=O)c2ccc(C(=O)Nc3ccc(Br)cc3C(=O)O)cc2C1=O | -12.5
46 | CN1C(=O)NC(=O)/C(=C/c2ccc(-c3cccc(Cl)c3Cl)o2)C1=O | 74.5
47 | CCOc1ccc(C=C2C(=O)NC(=O)NC2=O)cc1OCC | 14.1
48 | COc1ccc(OCCCCN2CCN(C)CC2)cc1 | -5.8
49 | CC(C)(C)OC(=O)C1C(=O)CC(C)(O)C(C(=O)OC(C)(C)C)C1c1ccccc1 (stereo not given) | -1.3
50 | N#Cc1c2c(c(N3CCN(c4ccccn4)CC3)n3c1nc1ccccc13)CCC2 | 2.1

Row | Structure (SMILES) | displacement [%]
51 | O=C1C2ON(c3ccc(Cl)cc3)C(c3cccs3)C2C(=O)N1c1cccc(C(F)(F)F)c1 (stereo not given) | -18.1
52 | COc1ccc(C2=C/C(=C\c3ccc(OC(C)=O)c(OC)c3)C(=O)O2)cc1 | 39.4
53 | Cc1cc(N(C)/N=C/c2ccccc2Cl)nc(-c2ccccc2O)n1 | 5.1
54 | O=C1NC(=S)N(c2ccccc2)C(=O)/C1=C/c1ccc(-c2ccc([N+](=O)[O-])cc2)o1 | -1.5
55 | COc1ccc(/C=C2\SC(=S)N(c3ccc(F)cc3)C2=O)cc1OC | 105
56 | Cc1ccc(CNS(=O)(=O)c2ccccc2[N+](=O)[O-])cc1 | 5.2
57 | O=C(Nc1cccc(Br)c1)c1ccc([N+](=O)[O-])cc1 | 12.7
58 | O=C1C(Nc2ccccc2)=CC(c2cccc(F)c2)N1c1ccccc1 (stereo not given) | 14.1
59 | CCOc1ccc(NC2=C(Cl)C(=O)N(c3cccc(Cl)c3Cl)C2=O)cc1 | 16.3
60 | Cc1ccc(/C=C(\C#N)c2nc(-c3ccc([N+](=O)[O-])cc3)cs2)o1 | 3.5
61 | CCN(CC)c1ccc(C=C(C(C)=O)C(C)=O)c(OC(C)=O)c1 | 48.6
62 | COc1ccc(N2C(=O)NC(=O)/C(=C\c3ccc(C)cc3)C2=O)cc1 | -6
63 | O=C(N/N=C/c1cccs1)C1CC(=O)N(c2ccccc2)C1 (stereo not given) | 25
64 | Cc1cc(/C=C2/SC(=O)NC2=O)c(C)n1-c1cccnc1 | 0.8
65 | COc1ccc(NC(=O)CSc2nc3ccc(N4C(=O)c5ccccc5C4=O)cc3s2)cc1 | 1.7
66 | COc1ccc(C2=C/C(=C\c3ccc4c(c3)OCO4)C(=O)O2)cc1 | 117
67 | CCCc1c(C)nc2c(Cl)cccc2c1SCC(=O)O | -1.7
68 | O=C1CC(c2ccccc2)CC(O)=C1C=Nc1ccc(Br)cc1 (stereo not given) | -3.8
69 | O=C1C2CCCCC2C(=O)N1CC(=O)N1c2ccccc2Sc2ccc(C(F)(F)F)cc21 (stereo not given) | -14.3
70 | COc1ccc(/C=C2\N=C(c3cccc(OC)c3)OC2=O)cc1 | -1.7
71 | O=C1C2=C(Nc3ccccc3SC2c2ccc3c(c2)OCO3)c2ccccc21 (stereo not given) | -16.3
72 | CC(=O)c1c(C(=O)O)cccc1C(=O)O | 4.4
73 | N#C/C(=C\c1ccc(O)cc1)c1nc(-c2ccc(-c3ccccc3)cc2)cs1 | 21.6
74 | O=C(Nc1ccc(-c2nc3ccccc3[nH]2)cc1)c1cccs1 | -7.9
75 | Fc1ccccc1-c1nc(-c2ccc(Br)cc2)no1 | 4.3

Row | Structure (SMILES) | displacement [%]
76 | COc1ccc(S(=O)(=O)N(CC(=O)N2CCN(c3ccccc3)CC2)c2ccc(C)cc2)cc1OC | 6.1
77 | CCN1CCN(Cc2c(O)ccc3ccccc23)CC1 | 13.6
78 | CCOC(=O)c1ccc(Nc2nc3nonc3nc2NC(C)C)cc1 | -7.1
79 | Cc1cc(/C=C2\C(=O)NC(=O)N(c3ccccc3)C2=O)c(C)n1-c1cccc([N+](=O)[O-])c1 | 9.1
80 | COc1ccc(CN2CCN(C(=O)c3ccc(F)cc3)CC2)cc1Br | 8.4
81 | O=[N+]([O-])c1cccc(S(=O)(=O)N2CCc3ccccc3C2)c1 | 0
82 | COc1ccccc1C1=N/C(=C\c2ccc3c(c2)OCO3)C(=O)O1 | 111
83 | CC(C)NC(=O)C12CC3CC(C1)CC(C(=O)NC(C)C)(C3)C2 | 1.3
84 | CCn1cc(C(=O)NN)c(=O)c2cc(F)c(N3CCCCC3)cc21 | 17.4
85 | Cc1ccc2c(c1)NC(c1ccc(Cl)cc1Cl)C1=C(CC(C)(C)CC1=O)N2 (stereo not given) | 13.5
86 | O=C(CCN1C(=O)/C(=C\c2cccs2)SC1=S)Nc1ccc(Cl)cc1 | 77.4
87 | O=C(N/N=C/c1cccc([N+](=O)[O-])c1)C1CC(=O)N(c2ccc(F)cc2)C1 (stereo not given) | -10.4
88 | COc1ccc(NC(=O)/C(=C\c2ccccc2OC)NC(=O)c2ccccc2OC)cc1 | 3
89 | COc1ccc(N2Cc3ccc(C(=O)NN)cc3C2)cc1 | -29.2
90 | O=c1/c(=C\c2ccccc2OS(=O)(=O)c2ccc3ccccc3c2)sc2nc3ccccc3n12 | 4.6
91 | CCOc1ccc(-n2c(O)c(C=C3C=CC=N3)c(=O)[nH]c2=O)cc1 | 13.1
92 | COc1cccc(C2C(C(=O)Nc3ccccc3)=C(C)N=c3s/c(=C\c4ccc(O)cc4)c(=O)n32)c1 (stereo not given) | -6.7
93 | COCCN1C(=O)/C(=C/c2ccc(O)c(OC)c2)SC1=S | -4.4
94 | CSc1ccc(/C=N/NC(=O)c2cc(C)[nH]n2)cc1 | 3.8
95 | COc1ccc(OC)c(/C=C2N=C(/C=C/c3ccccc3)OC/2=O)c1 | 9.6
96 | COc1ccccc1/C=C1\SC(=S)N(c2c(C)n(C)n(-c3ccccc3)c2=O)C1=O | 1.2
97 | Cc1ccc(NC(=O)c2cc3cc([N+](=O)[O-])ccc3oc2=O)cc1 | 13.5
98 | COc1ccc(/C=c2\sc3nnc(-c4ccc(C)cc4)n3c2=O)c(OC)c1 | 73.8
99 | Cc1ccc(C(=O)/C=C/Nc2cccc(O)c2)cc1 | -0.4
100 | CC(=O)Oc1ccc(/C=c2\sc3nc4ccccc4n3c2=O)cc1 | 28
